Assay results published in the antibiotic and cytotoxicity screens of Wong et al. (2023).
About 1,500 (3.8%) of roughly 39,000 compounds were called active. The full list was thinned out, with actives kept by preference.

System: HSkMC (human skeletal muscle cells)
Test: cytotoxicity call (relative viability < 0.9)
Details: 10 µM

Structure (SMILES)	cytotoxicity call
O=C(O)c1ccc[n+]([O-])c1	inactive
CO[C@@H]1[C@@H](O)[C@H](O)[C@H](O)[C@H](O)[C@@H]1O	inactive
C[C@H]1CN([C@@H](C)CO)S(=O)(=O)c2ccc(C#Cc3ccncc3)cc2O[C@@H]1CN(C)C(=O)C1CCCCC1	inactive
COc1ccc2c3c([nH]c2c1)[C@H](CO)N(C[C@]13CCN(CC1)CC1CCCCC1)C(=O)Nc1c(noc1C)C	inactive
C[C@@H]1CN([C@H](C)CO)S(=O)(=O)c2ccc(-c3cncnc3)cc2O[C@@H]1CN(C)C(=O)C1CCCCC1	inactive
C[C@@H]1CN([C@@H](C)CO)C(=O)Cc2cc(NS(C)(=O)=O)ccc2O[C@H]1CN(C)S(=O)(=O)c1ccc(F)cc1	inactive
CN1CCN(c2nc3c(c(=O)[nH]c(=O)n3C)n2CC(=O)c2ccc(Cl)cc2)CC1	inactive
C[C@@H]1CCCCO[C@H](CN(C)Cc2ccccc2)[C@@H](C)CN([C@@H](C)CO)C(=O)c2cc(NC(=O)Cc3ccccc3)ccc2O1	inactive
O=C(N[C@H]1C=C[C@H](CC(=O)N2CCOCC2)O[C@H]1CO)c1ccccn1	inactive
COc1ccc2c3c(n(c2c1)C)[C@@H](CO)N(C[C@]13CN(C1)C(=O)Nc1cccc(c1)F)C(=O)C1CCOCC1	inactive
C[C@H]1CN([C@@H](C)CO)C(=O)c2ccccc2-c2ccccc2CO[C@H]1CN(C)Cc1ccccc1C(F)(F)F	inactive
C[C@@H]1CN([C@H](C)CO)S(=O)(=O)c2ccc(Br)cc2O[C@@H]1CN(C)S(=O)(=O)c1ccc(F)cc1	inactive
C=CC[C@@H](CC(=O)N(CCO)Cc1ccccc1)C(=O)NC[C@H](OC(=O)[C@@H](CC=C)Cc1ccc(F)cc1)c1ccccc1	active
Cc1ccc(S(=O)(=O)Nc2cccc3c2O[C@H](CN(C)C(=O)Nc2cccc4ccccc24)[C@@H](C)CN([C@H](C)CO)C3=O)cc1	inactive
C[C@H]1CN([C@@H](C)CO)C(=O)c2cccc(NC(=O)Nc3ccc(C(F)(F)F)cc3)c2O[C@H]1CN(C)C(=O)Nc1cccc2ccccc12	inactive
C[C@@H]1CN([C@@H](C)CO)C(=O)c2cc(NC(=O)Nc3ccccc3)ccc2O[C@@H](C)CCCCO[C@H]1CN(C)S(=O)(=O)c1cccs1	inactive
O=C(C1=C[C@H](c2ccc(C(F)(F)F)cc2)C[C@H](OCc2ccc(CO)cc2)O1)N1CCN(Cc2ccc3c(c2)OCO3)CC1	inactive
C=CC(=O)N1CC[C@@H](Oc2nc(Nc3ccc(N4CCC(N5CCN(C)CC5)CC4)cc3)c(C(N)=O)nc2CC)C1	active
CC(C)(C)C(=O)OCOP(=O)(OCOC(=O)C(C)(C)C)C(C)(Oc1ccc(O)cc1)P(=O)(OCOC(=O)C(C)(C)C)OCOC(=O)C(C)(C)C	inactive
Cc1cc(C)nc(NS(=O)(=O)c2ccc(NC(=O)c3cccn(OCc4ccc(F)cc4)c3=O)cc2)n1	inactive

Structure (SMILES)	cytotoxicity call
C[C@@H]1CCCCO[C@H](CN(C)Cc2ccc(Cl)c(Cl)c2)[C@@H](C)CN([C@@H](C)CO)C(=O)c2cc(NS(=O)(=O)c3ccc(F)cc3)ccc2O1	active
C[C@H]1CCCCO[C@H](CN(C)Cc2ccc3c(c2)OCO3)[C@@H](C)CN([C@@H](C)CO)C(=O)c2cc(NC(=O)Nc3ccc(C(F)(F)F)cc3)ccc2O1	active
COc1ccc2c3c([nH]c2c1)[C@H](CO)N(Cc1ccccc1)C[C@]13CCN(CC1)C(=O)Nc1cccc(c1)F	inactive
COCC(=O)Nc1ccc2c(c1)C(=O)N(C)C[C@@H](OC)[C@@H](C)CN(C(=O)Cc1cccnc1)[C@@H](C)CO2	inactive
C[C@@H]1CN([C@H](C)CO)C(=O)Cc2cc(NC(=O)CCCCCC(=O)Nc3ccccc3N)ccc2O[C@@H]1CN(C)Cc1ccc(Oc2ccccc2)cc1	active
Cc1ccc(S(=O)(=O)N(C)C[C@@H]2OCCCC[C@@H](C)Oc3ccc(NC(=O)Nc4cccc5ccccc45)cc3C(=O)N([C@H](C)CO)C[C@@H]2C)cc1	inactive
C[C@H]1CN([C@@H](C)CO)C(=O)c2cccc(NC(=O)Nc3ccc(C(F)(F)F)cc3)c2O[C@H]1CN(C)CC1CCCCC1	inactive
COC[C@H]1CN(C)N=C(C2CC2)O1	inactive
C[C@@H]1CCCCO[C@@H](CN(C)Cc2ccncc2)[C@@H](C)CN([C@H](C)CO)C(=O)c2cc(NC(=O)Nc3ccc(C(F)(F)F)cc3)ccc2O1	inactive
C[C@@H]1CCCCO[C@H](CN(C)S(=O)(=O)c2cn(C)cn2)[C@@H](C)CN([C@H](C)CO)C(=O)c2cc(NS(=O)(=O)c3ccc(F)cc3)ccc2O1	inactive
C[C@H]1CN([C@@H](C)CO)C(=O)c2cccc(NC(=O)CCCCCC(=O)Nc3ccccc3N)c2O[C@@H]1CN(C)Cc1ccc(C(F)(F)F)cc1	inactive
C[C@H](CO)N1C[C@H](C)[C@@H](CN(C)Cc2ccc(C(F)(F)F)cc2)Oc2ccc(NS(=O)(=O)c3ccc(Cl)cc3)cc2CC1=O	inactive
C[C@H]1CN([C@@H](C)CO)C(=O)Cc2cc(NC(=O)Cn3cnnn3)ccc2O[C@H]1CN(C)Cc1ccccc1	inactive
CCOC(=O)[C@H]1C/C=C/C[C@H](C(=O)OCC)C(=O)O[C@H]2[C@@H](OC)O[C@H](CO)[C@@H](OC(=O)Nc3ccc(OC)cc3)[C@@H]2OC1=O	inactive
C[C@H]1CN([C@@H](C)CO)C(=O)Cc2cc(NC(=O)Nc3ccc(F)cc3)ccc2O[C@H]1CN(C)Cc1ccc(Cl)c(Cl)c1	active
C[C@H](CO)N1C[C@H](C)[C@@H](CN(C)C(=O)C2CCCCC2)OCCCC[C@H](C)Oc2ccc(NS(=O)(=O)c3cccs3)cc2C1=O	inactive
Cc1ccc(S(=O)(=O)Nc2ccc3c(c2)C(=O)N([C@H](C)CO)C[C@H](C)[C@H](CN(C)Cc2ccc(Cl)c(Cl)c2)OCCCC[C@H](C)O3)cc1	inactive
Cc1ccc(C(=O)N(CCCN)[C@@H](c2oc3cc(Cl)ccc3c(=O)c2Cc2ccccc2)C(C)C)cc1	active
Cc1ccc(S(=O)(=O)Nc2ccc3c(c2)C(=O)N([C@@H](C)CO)C[C@H](C)[C@@H](CN(C)Cc2ccc(Cl)c(Cl)c2)OCCCC[C@H](C)O3)cc1	active
Cc1noc(C)c1S(=O)(=O)N(C)C[C@H]1OCCCC[C@@H](C)Oc2ccc(NC(=O)Nc3ccccc3)cc2C(=O)N([C@@H](C)CO)C[C@@H]1C	inactive
